Results taken from PubChem BioAssay (Tox21).
Results filed as inconclusive are left out. The source made the active and inactive calls. Calls come from the whole dose curve; as a rule, active = well fitted curve in the direction sought with a large enough effect in the repeat runs; inconclusive = weak or mixed curves; inactive = no such curve, though single readings can be large; an effect the other way counts as inactive or inconclusive. Where a SMILES comes first, the peptide text is derived from it. [ ]: non-standard residue; d: D form. pGlu = O=C1CC[C@@H](C(=O)O)N1

Assays:
[1] = Caspase-3/7 induction in CHO-K1 cells by small molecules, qHTS cell viability counter screen (AID 1346979); note: nearly all actives have a fitted effect of over 35% in size
Method in brief: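 Cells (CHO-K1, wild type) are plated at 1,500 per well and incubated 5hr. Test compounds in DMSO are then pinned in, followed by 16hr at 37C and 5% CO2. Viability is read by CellTiter-Fluor fluorescence after 1hr.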

[2] = Caspase-3/7 induction in CHO-K1 cells by small molecules, qHTS assay (AID 1346980); note: nearly all actives have a fitted effect of over 15% in size
Method in brief: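 Wild-type CHO-K1 cells exposed to compounds for 17hr at 37 C, 5% CO2. Caspase-3/7 activity then measured by Caspase-Glo 3/7 luminescence after 30min at room temperature.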

[3] = Caspase-3/7 induction in HepG2 cells by small molecules, qHTS cell viability counter screen (AID 1346981); note: series mostly up to about 92 µM; nearly all actives have a fitted effect of over 30% in size
Method in brief: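 Counter screen for cytotoxicity: HepG2 exposed 16 hr to compounds, then CellTiter-Fluor viability signal (fluorescence, 1 hr reagent incubation).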

[4] = target: Nuclear receptor subfamily 1 group I member 2 (Homo sapiens) (UniProt O75469); assay: Human pregnane X receptor (PXR) small molecule agonists, qHTS assay (AID 1346982); note: nearly all actives have a fitted effect of over 35% in size; note: potency is the fitted concentration of half-maximal effect
Method in brief: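 Luminescence (ONE-Glo, 30 min RT) after 24 hr compound exposure of PXR-Luc HepG2 cells; cells rested 5 hr post-plating in 5% charcoal-stripped FBS medium.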

[5] = target: Cytochrome P450 2D6 (Homo sapiens) (UniProt P10635); assay: Cytochrome P450 Family 2 Subfamily D Member 6 (CYP2D6) small molecule antagonists: luciferase reporter qHTS assay (AID 1671196); note: nearly all actives have a fitted effect of over 50% in size; note: potency is the fitted concentration of half-maximal effect; for activity change, negative = inhibition: series mostly up to about 120 µM
Method in brief: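 Inhibition of CYP2D6 was gauged by loss of luminescence, since light produced tracks the luciferin generated from a proluciferin substrate. A 10 min room-temperature preincubation preceded 1 h NADPH-supported turnover.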

[6] = target: Cytochrome P450 2C19 (Homo sapiens) (UniProt P33261); assay: Cytochrome P450 Family 2 Subfamily C Member 19 (CYP2C19) small molecule antagonists: luciferase reporter qHTS assay (AID 1671197); note: nearly all actives have a fitted effect of over 65% in size; note: potency is the fitted concentration of half-maximal effect; for activity change, negative = inhibition: series mostly up to about 120 µM
Method in brief: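 First, compounds are pinned into enzyme-substrate mix and held 10 min at room temperature. Second, NADPH regeneration solution is added and plates incubate 1 h at 37C. Third, detection reagent is added and luminescence read after 20 min.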

[7] = target: Cytochrome P450 2C9 (Homo sapiens) (UniProt P11712); assay: Cytochrome P450 Family 2 Subfamily C Member 9 (CYP2C9) small molecule antagonists: luciferase reporter qHTS assay (AID 1671198); note: nearly all actives have a fitted effect of over 50% in size; note: potency is the fitted concentration of half-maximal effect; for activity change, negative = inhibition: series mostly up to about 120 µM
Method in brief: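 P450-Glo proluciferin substrate with CYP2C9 enzyme; 10 min RT preincubation, then NADPH regeneration 1 h at 37C; luciferin detection reagent 20 min RT, luminescence in relative luminescence units.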
% is set by controls: 0 for no effect and ±100 for the full control effect.

Chain of Cytochrome P450 2C19 (Homo sapiens) (P33261 whole entry, looked up): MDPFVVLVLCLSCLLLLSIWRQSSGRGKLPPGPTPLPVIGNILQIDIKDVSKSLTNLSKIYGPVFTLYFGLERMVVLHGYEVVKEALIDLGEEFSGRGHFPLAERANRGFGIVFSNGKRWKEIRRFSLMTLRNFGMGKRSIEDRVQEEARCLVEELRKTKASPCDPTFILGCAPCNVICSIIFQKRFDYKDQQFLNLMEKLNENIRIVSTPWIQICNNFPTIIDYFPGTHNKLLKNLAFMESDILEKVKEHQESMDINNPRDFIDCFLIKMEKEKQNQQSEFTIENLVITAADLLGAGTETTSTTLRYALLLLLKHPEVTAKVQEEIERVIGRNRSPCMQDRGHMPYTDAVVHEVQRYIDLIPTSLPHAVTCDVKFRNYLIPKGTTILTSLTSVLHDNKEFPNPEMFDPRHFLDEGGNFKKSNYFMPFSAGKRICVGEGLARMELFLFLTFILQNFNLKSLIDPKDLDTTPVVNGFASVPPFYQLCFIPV
Chain of Nuclear receptor subfamily 1 group I member 2 (Homo sapiens) (O75469 whole entry, looked up): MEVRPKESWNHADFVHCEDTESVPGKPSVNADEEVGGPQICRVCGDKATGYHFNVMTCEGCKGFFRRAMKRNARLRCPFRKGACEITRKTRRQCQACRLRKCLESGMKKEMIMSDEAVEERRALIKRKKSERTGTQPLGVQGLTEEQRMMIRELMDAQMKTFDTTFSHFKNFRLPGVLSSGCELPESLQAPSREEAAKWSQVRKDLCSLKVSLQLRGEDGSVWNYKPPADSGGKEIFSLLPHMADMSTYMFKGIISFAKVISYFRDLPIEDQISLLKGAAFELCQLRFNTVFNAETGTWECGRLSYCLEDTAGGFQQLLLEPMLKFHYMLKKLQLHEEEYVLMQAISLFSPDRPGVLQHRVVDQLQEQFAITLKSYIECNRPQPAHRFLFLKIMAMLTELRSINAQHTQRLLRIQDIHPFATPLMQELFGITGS
Chain of Cytochrome P450 2D6 (Homo sapiens) (P10635 whole entry, looked up): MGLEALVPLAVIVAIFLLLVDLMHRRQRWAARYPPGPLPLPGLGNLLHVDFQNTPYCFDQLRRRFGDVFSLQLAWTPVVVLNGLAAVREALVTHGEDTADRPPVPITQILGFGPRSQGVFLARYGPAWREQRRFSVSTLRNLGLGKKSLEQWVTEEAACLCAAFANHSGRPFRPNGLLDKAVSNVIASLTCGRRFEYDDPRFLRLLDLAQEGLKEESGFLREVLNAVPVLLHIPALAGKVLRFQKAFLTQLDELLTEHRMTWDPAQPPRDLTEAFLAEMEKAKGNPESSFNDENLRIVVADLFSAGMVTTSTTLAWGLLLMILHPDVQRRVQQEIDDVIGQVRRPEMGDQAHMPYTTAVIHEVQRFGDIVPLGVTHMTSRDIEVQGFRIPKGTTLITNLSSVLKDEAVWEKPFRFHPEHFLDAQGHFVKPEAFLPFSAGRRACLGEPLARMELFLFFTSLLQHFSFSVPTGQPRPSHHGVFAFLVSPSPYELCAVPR
Chain of Cytochrome P450 2C9 (Homo sapiens) (P11712 whole entry, looked up): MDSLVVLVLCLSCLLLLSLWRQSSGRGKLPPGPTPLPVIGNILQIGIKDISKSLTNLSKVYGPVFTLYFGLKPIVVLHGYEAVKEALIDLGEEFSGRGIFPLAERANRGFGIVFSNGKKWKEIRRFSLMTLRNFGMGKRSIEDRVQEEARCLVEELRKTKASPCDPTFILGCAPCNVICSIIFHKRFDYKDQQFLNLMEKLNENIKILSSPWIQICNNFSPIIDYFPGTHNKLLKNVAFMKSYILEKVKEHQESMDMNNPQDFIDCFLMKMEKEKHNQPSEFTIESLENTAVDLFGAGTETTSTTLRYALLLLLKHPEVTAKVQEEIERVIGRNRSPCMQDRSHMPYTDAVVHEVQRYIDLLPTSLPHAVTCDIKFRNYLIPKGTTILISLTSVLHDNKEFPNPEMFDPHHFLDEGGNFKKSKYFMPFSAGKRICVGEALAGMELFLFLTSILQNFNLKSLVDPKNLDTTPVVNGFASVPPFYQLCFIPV

O=CN(CCO)CCO
inactive: Potency [1] | outcome [2] | Potency [3] | Potency [4] | Potency [5] | Potency [6] | Potency [7]

O=[N+]([O-])c1cncn1CCN1CCOCC1
inactive: Potency [1] | outcome [2] | Potency [3] | Potency [4] | Potency [5] | Potency [6] | Potency [7]

CC(=O)c1ccccc1[N+](=O)[O-]
active: Potency [4] 30.1 µM
inactive: Potency [1] | outcome [2] | Potency [3] | Potency [5] | Potency [6] | Potency [7]

CN(C)CCCN(C)CCCN(C)C
inactive: Potency [1] | outcome [2] | Potency [3] | Potency [4] | Potency [5] | Potency [6]

CCCO[Si](OCCC)(OCCC)OCCC
inactive: Potency [1] | outcome [2] | Potency [3] | Potency [4] | Potency [5] | Potency [6] | Potency [7]

CC(C)(CCC(=O)O)C(=O)O
inactive: Potency [1] | outcome [2] | Potency [3] | Potency [4] | Potency [5] | Potency [6] | Potency [7]

CC1(C)OC[C@@H](COC(=O)CCc2ccc(OC[C@@H](O)CNCCNC(=O)N3CCOCC3)cc2)O1
inactive: Potency [1] | outcome [2] | Potency [3] | Potency [4] | Potency [5] | Potency [6] | Potency [7]

CCNC(=O)[C@@H]1CCCN1C(=O)[C@H](CCCN=C(N)N)NC(=O)[C@H](CC(C)C)NC(=O)CNC(=O)[C@H](Cc1ccc(O)cc1)NC(=O)[C@H](CO)NC(=O)[C@H](Cc1c[nH]c2ccccc12)NC(=O)[C@H](Cc1cnc[nH]1)NC(=O)[C@@H]1CCC(=O)N1 ([pGlu]HWSYGLRP-NHEt)
inactive: Potency [1] | outcome [2] | Potency [3] | Potency [4] | Potency [5] | Potency [6] | Potency [7]

CC(C)C1CCC(O)CC1 (configuration not stated)
inactive: Potency [1] | outcome [2] | Potency [3] | Potency [4] | Potency [5] | Potency [6]

NC(CCC(=O)O)C(=O)O (configuration not stated)
active: Potency [5] 31 µM
inactive: Potency [1] | outcome [2] | Potency [3] | Potency [4] | Potency [6] | Potency [7]

CCCCOC(=O)CCC(C)=O
inactive: Potency [1] | outcome [2] | Potency [3] | Potency [4] | Potency [5] | Potency [6] | Potency [7]

O=S(=O)(O)c1cccc(S(=O)(=O)O)c1
inactive: Potency [1] | outcome [2] | Potency [3] | Potency [4] | Potency [5] | Potency [6]

CCOc1c(N2CCOCC2)cnn(C)c1=O
inactive: Potency [1] | outcome [2] | Potency [3] | Potency [4] | Potency [5] | Potency [6] | Potency [7]

CCOC(=O)C(=O)CCCCCCl
active: Potency [5] 38.9 µM | Potency [6] 17.4 µM
inactive: Potency [1] | outcome [2] | Potency [3] | Potency [4]

CCCCc1ccc2c(n1)[C@@H](c1ccc(OC)cc1C[C@H](C)C(=O)O)[C@H](C(=O)O)[C@H]2c1ccc2c(c1)OCO2
inactive: Potency [1] | outcome [2] | Potency [3] | Potency [4] | Potency [6]
active: Potency [5] 71 µM | Potency [7] 35.6 µM

CC(C)CC(C)(N)C#N (configuration not stated)
inactive: Potency [1] | outcome [2] | Potency [3] | Potency [4] | Potency [5] | Potency [6]

COc1ccnc(CS(=O)c2nc3cc(OC(F)F)ccc3[nH]2)c1OC (configuration not stated)
active: Potency [4] 24.5 µM | Potency [5] 12.7 µM | Potency [6] 8.99 µM
inactive: Potency [1] | outcome [2] | Potency [3]

CCCCOCCOC(=O)CCCCCCCCC(=O)OCCOCCCC
inactive: Potency [1] | outcome [2] | Potency [3] | Potency [4] | Potency [5]
active: Potency [6] 31.7 µM | Potency [7] 35.6 µM

COc1ccccc1OCC1CNC(=O)O1 (configuration not stated)
inactive: Potency [1] | outcome [2] | Potency [3] | Potency [4] | Potency [5] | Potency [6] | Potency [7]

CCCCCCC#CC(=O)OC
inactive: Potency [1] | outcome [2] | Potency [3] | Potency [4] | Potency [5] | Potency [6] | Potency [7]

CC1=NN(c2cccc(S(=O)(=O)O)c2)C(=O)C1
inactive: Potency [1] | outcome [2] | Potency [3] | Potency [4] | Potency [5] | Potency [6] | Potency [7]

CNCCO
inactive: Potency [1] | outcome [2] | Potency [3] | Potency [4] | Potency [5] | Potency [6] | Potency [7]

[K+]
active: Potency [4] 27.3 µM
inactive: Potency [1] | outcome [2] | Potency [3] | Potency [5] | Potency [6] | Potency [7]

Cc1cc(C)c(N=Nc2c(O)c(S(=O)(=O)O)cc3cc(S(=O)(=O)O)ccc23)cc1C
inactive: activity change, negative = cytotoxicity [1] -8.22% [at 8.39 µM] | caspase-3/7 activation [2] -0.604% [at 8.39 µM] | activity change, negative = cytotoxicity [3] -13.8% [at 8.39 µM] | activation [4] -9.92% [at 8.39 µM] | activity change, negative = inhibition [5] -11.1% [at 10.5 µM] | activity change, negative = inhibition [6] 9.38% [at 10.5 µM] | activity change, negative = inhibition [7] 1.8% [at 10.5 µM]

CCO[Si](OCC)(OCC)c1ccccc1
inactive: Potency [1] | outcome [2] | Potency [3] | Potency [4] | Potency [5] | Potency [6] | Potency [7]

C[N+]1(CC2COC(c3ccccc3)(c3ccccc3)O2)CCCCC1 (configuration not stated)
inactive: activity change, negative = cytotoxicity [1] 2.24% [at 19 µM] | caspase-3/7 activation [2] -0.436% [at 19 µM] | activity change, negative = cytotoxicity [3] 9.88% [at 19 µM] | activation [4] 5.26% [at 19 µM] | Potency [6]
active: Potency [5] 1.69 µM

C=CC(C)(CCC=C(C)C)OC(=O)CC (configuration not stated)
inactive: Potency [1] | outcome [2] | Potency [3] | Potency [4] | Potency [5]
active: Potency [6] 35.6 µM | Potency [7] 31.7 µM
